Measurements from PubChem BioAssay AID2401 (Southern Research Specialized Biocontainment Screening …, 2010).
The whole screen tested about 2,200 compounds, of which about 530 (24%) were called active.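 Rule for the calls: active = inhibition above a set limit at one or more concentrations of the dose series; inactive = inhibition under that limit at every dose.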 A selection follows. Results with a measured potency or affinity are listed apart.

Test: nmpC-GFP reporter counter-screen in S. Typhimurium, dose response, counter-screen for PhoP regulon inhibitor project, Salmonella Typhimurium, GFP fluorescence (AID 2401);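 note: S. typhimurium with Mg-insensitive nmpC-GFP reporter grown at 10 µM Mg2+; drop in reporter fluorescence reflects general culture growth inhibition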
Conditions: 4 h; series mostly up to 150 µM; inhibition: at the top concentration

SMILES | inhibition
CCOc1ccc2nc(COC(=O)c3ccco3)c(C(C)=O)[n+]([O-])c2c1 | -18.2% (inactive)
O=C(Nc1ccc(Br)cc1)c1ccc(F)c(S(=O)(=O)NCc2cccs2)c1 | -27.7% (inactive)
NCCCCCc1nnc(SCc2ccc(Cl)c(Cl)c2)o1 | 1.67% (inactive)
O=C(Cn1cc[n+](CC(=O)c2ccccc2)c1)c1ccccc1 | -18.9% (inactive)
CC(C)(C)c1n[nH]c(=S)n(/N=C/c2cccs2)c1=O | -21.7% (inactive)
N#CC1=C(N)SC(N)=C(C#N)C1c1ccc([N+](=O)[O-])cc1 | -16.9% (inactive)
Cc1cc(Oc2ccc(-c3nnc(-c4ccccc4)o3)cc2[N+](=O)[O-])ccc1Cl | -20.9% (inactive)
Cc1ccccc1OCCSCc1nc2ccccc2[nH]1 | 17.8% (inactive)
O=C(CCN1C(=O)c2ccccc2S1(=O)=O)Nc1ccc2c(c1)OCCO2 | -18.3% (inactive)
COc1ccc(OC)c(S(=O)(=O)N2c3cc(F)ccc3CCC2C)c1 (centres undefined) | -21.7% (inactive)
O=C(NNc1c2ccccc2nc2ccccc12)c1cccc(O)c1 | 17.4% (inactive)
CC1(C)CC(=O)c2c(nc3ccccc3c2N)C1 | 9.98% (inactive)
Nc1nnc(SCc2ccc(F)cc2Cl)s1 | -55% (inactive)
CNC(=O)CN(c1ccc(F)cc1)S(=O)(=O)c1cc(C)ccc1OC | -28.5% (inactive)
CN1CCCC(OC(=O)CCCC(=O)OC2CCCN(C)C2)C1 (centres undefined) | -24.7% (inactive)
Cc1ccc2[nH]c3c(=O)n(CCc4cnc[nH]4)cnc3c2c1 | -30.1% (inactive)
Cc1ccc(C(=O)COC(=O)CNS(=O)(=O)c2ccccc2)cc1[N+](=O)[O-] | -25.7% (inactive)
CC(C)n1cc(C(=O)N2CCCC(N3CCN(c4ccc(F)cc4)CC3)C2)cn1 (centres undefined) | -29.9% (inactive)
CCn1cc(C(C)(C)C)c(C#N)c1NC(C)=O | -3.54% (inactive)
O=C(NC1CCCCC1)n1c(=O)oc2ccc(Cl)cc21 | 31.2% (inactive)
O=C(CCN1C(=O)C2C3C=CC(C3)C2C1=O)N1CCN(c2cccc(Cl)c2)CC1 (centres undefined) | -20.2% (inactive)
Cc1cccc(OCC(=O)N(Cc2cccs2)C2CCS(=O)(=O)C2)c1C (centres undefined) | -19.3% (inactive)
CC(C)Oc1cccc(C(=O)NC(=S)Nc2ccccc2)c1 | -26% (inactive)

SMILES | inhibition
CC(C)OC(=O)c1ccc(NC(=O)c2ccccc2)cc1 | -13.3% (inactive)
COc1ccc(Oc2coc3cc(OC(=O)c4cccs4)ccc3c2=O)cc1 | -16.5% (inactive)
COC(=O)c1ccc(NC(=O)c2ccc(N(C)S(C)(=O)=O)cc2)cc1 | -11.4% (inactive)
O=C(CCCCCNc1nc(=S)[nH]c2ccccc12)NCCc1c[nH]c2ccccc12 | -31.1% (inactive)
O=C(NNC(=O)c1ccccc1-n1cccc1)c1ccc(Cl)c(Cl)c1 | -29.7% (inactive)
Cc1ccccc1NC(=S)N(CCCN1CCOCC1)Cc1ccccn1 | -8.55% (inactive)
CCOc1ccc(CCNC(=O)c2cc3sc(Cl)cc3n2C)cc1OCC | -12.1% (inactive)
CCOc1ccc(/C=N/O)cc1 | -9.74% (inactive)
CCN1CCN(C(=O)c2ccc(COc3ccc(Cl)cc3)o2)CC1 | -14.7% (inactive)
COc1ccc(C)cc1C(=O)CCC(=O)Nc1ccccc1N1CCOCC1 | -8.09% (inactive)
C#CCOc1ccc(/C=N/O)cc1Cl | -5% (inactive)
COc1ccc(C(C(=O)NC2CCCC2)N(C(=O)c2ccoc2C)c2cc(C)cc(C)c2)cc1 (centres undefined) | -8.71% (inactive)
COc1ccc(NS(=O)(=O)c2cc(C)ccc2NC(=O)c2cc(C)oc2C)cc1 | -4.38% (inactive)
Cc1cc2oc(=O)cc(CSc3nc(N)cc(N)n3)c2cc1C | -31.2% (inactive)
O=C(CSc1nncs1)Nc1ccc2c(c1)OCCO2 | -24.4% (inactive)
CCOc1ccc(OCc2ccc(C(=O)N3CCc4ccccc4C3)o2)cc1 | -19% (inactive)
Cc1cc(C(=O)NCc2cccs2)cs1 | -11.6% (inactive)
COc1ccc2[nH]c(S(=O)Cc3ncc(C)c(OC)c3C)nc2c1 (centres undefined) | -33.3% (inactive)
Cc1ccc(C(C)C)c(OCC(=O)Nn2c(=O)[nH]c3ccccc3c2=O)c1 | -26.8% (inactive)
O=C(NC1CC1)C1=NOC(CNc2ncc(C(F)(F)F)cc2Cl)C1 (centres undefined) | -15% (inactive)
O=C(Cc1n[nH]c(=O)c2ccccc12)OCC(=O)c1ccc2c(c1)OCCO2 | 21.7% (inactive)
c1ccc(Cc2nnc(-c3ccccc3)o2)cc1 | -23.2% (inactive)
COc1ccc(NC(=O)CN2CCCCC2)c([N+](=O)[O-])c1 | -10.1% (inactive)

SMILES | inhibition
CC(C)Cc1oc(C(=O)O)cc1CN1CCOCC1 | 3.36% (inactive)
Oc1ccccc1CN1CCCN(Cc2ccccc2O)C1 | -20.8% (inactive)
CC(C)(C)c1ccc(C(=O)NC(=S)NCc2cccnc2)cc1 | -17.4% (inactive)
O=C(Nc1nc2cc3c(cc2s1)OCO3)C1=COCCO1 | -4.16% (inactive)
CCOc1ccc(CSC(CC(=O)O)C(=O)O)cc1 (centres undefined) | -4.91% (inactive)
O=C(CSc1ncnc2ccccc12)Nc1cc(S(=O)(=O)N2CCCCC2)ccc1Cl | 19.2% (inactive)
Cc1ccc(CCNC(=O)C2CCN(S(=O)(=O)N3CCCC3)CC2)cc1 | -28.9% (inactive)
COc1ccc(CN2CCOCC2)cc1Br | -7.96% (inactive)
N#Cc1ccc(COC(=O)c2ccc3c(=O)[nH]c(CN4CCOCC4)nc3c2)cc1 | -22.3% (inactive)
COc1ccc(C(=O)Oc2c(CN3CCOCC3)cc(Cl)c3cccnc23)cc1 | -5.79% (inactive)
COc1ccc(CCNC(=O)c2ccc(CN3CCOCC3)cc2)cc1 | 15.6% (inactive)
COc1ccc(C2C(C(=O)c3cccs3)=C(O)C(=O)N2c2nnc(C)s2)cc1OC (centres undefined) | -21.4% (inactive)
CCC(CC)C(=O)Nc1cccc(C(=O)N2CCCC2)c1 | -16.5% (inactive)
c1ccn2c(CNc3ncnc4sccc34)nnc2c1 | -28% (inactive)
Cc1cc(C)c2cc(CN(Cc3cccnc3)C(=O)c3ccc(F)cc3)c(Cl)nc2c1 | -19.2% (inactive)
c1ccc(C2(CNc3ccccn3)CCCC2)cc1 | 0.11% (inactive)
O=c1[nH]c(CSc2ncc(-c3ccc(F)cc3)n2Cc2ccco2)nc2ccccc12 | -10.5% (inactive)
CC(C)(C)C1CCC2(CC1)Nc1cccc3cccc(c13)N2 | 15.8% (inactive)
CCn1c2ccccc2c2cc(NC(=O)C(C)Oc3ccccc3)ccc21 (centres undefined) | -20% (inactive)
COc1cccc(N(C(=O)c2ccco2)c2nc(-c3sc(NC(=O)c4ccco4)nc3C)cs2)c1 | 25.6% (inactive)
Cc1ccc(Nc2nc(N)nc(CC#N)n2)cc1 | -12.2% (inactive)
C/C(CC(=O)Nc1ccc(Cl)c(C(F)(F)F)c1)=N\NC(=O)c1cccc(O)c1 | 7.3% (inactive)
CCCCCC(=O)Nc1ccc2ccccc2c1 | -15.9% (inactive)

SMILES | inhibition
CC1CC(C)CN(CCCNC(=O)C2CCC(=O)N2C2CCCC2)C1 (centres undefined) | -29.9% (inactive)
Cc1ccc(NC2CC(=O)N(Cc3ccccc3)C2=O)cc1 (centres undefined) | -22.2% (inactive)
Cc1ccc(-n2nc(-c3ccc(N)cc3)cc2N)cc1 | 8.99% (inactive)
CC(C)=CCN1CCN(Cc2ccoc2)CC1CCO (centres undefined) | -13.7% (inactive)
O=C(CCCN1Cc2ccccc2C1)c1ccc(F)cc1 | 2.23% (inactive)
CCOc1ccc(/C=C/C(=O)Nc2ccc(OC)cc2[N+](=O)[O-])cc1 | -20.8% (inactive)
O=C(CSc1nc2ccccc2[nH]1)Nc1ccc(F)c(F)c1 | 5.43% (inactive)
O=C(CNc1ccccc1)Nc1ccc(F)cc1 | 16.5% (inactive)
COc1ccc(NC(=O)ON=C2c3ccccc3-c3ccccc32)cc1 | 12.5% (inactive)
Cc1ccc(-c2cc(-c3ccc(Cl)cc3)c(C#N)c(N)n2)o1 | 2.62% (inactive)
O=C1CCc2cc(S(=O)(=O)N3CCN(c4cccc(Cl)c4)CC3)ccc2N1 | -14.1% (inactive)
Cc1ccc(NC(NC(=O)c2ccccn2)C(Cl)(Cl)Cl)cc1 (centres undefined) | -10.7% (inactive)
CCNC(=S)NNC(=O)c1ccc(OC(F)F)cc1 | -1.1% (inactive)
COC(=O)CCC(=O)Nc1ccc(Cl)c(Cl)c1 | 21.1% (inactive)
S=C(Nc1ccc(Cl)c(Cl)c1)N1CCOCC1 | -1.89% (inactive)
CCN(C(=O)COc1cc(=O)n(CC)c2ccccc12)c1cccc(Cl)c1 | -6.53% (inactive)
O=C(c1ccc(Oc2ccccc2)cc1)c1nc2c(n1O)CCCC2 | 14.3% (inactive)
CC(C)(C)c1cc2cccnc2n1Cc1cccc(Cl)c1 | -26.7% (inactive)
Nc1ncncc1-c1ccc([N+](=O)[O-])cc1 | 36.5% (inactive)
O=C(Cn1ncc2c(=O)oc3ccccc3c21)N1CCN(c2ccccn2)CC1 | -15.8% (inactive)
O=C1CC(SCc2nc3ccccc3[nH]2)C(=O)N1c1ccc(Cl)cc1 (centres undefined) | -18.6% (inactive)
Cc1ccc(C(=O)CSC2=C(C#N)C(c3ccco3)CC(=O)N2)c(C)c1 (centres undefined) | -15.7% (inactive)
O=c1cc(-c2ccc([N+](=O)[O-])cc2)nc2cc(-c3ccc(Cl)cc3)[nH]n12 | -32% (inactive)

SMILES | inhibition
Cc1ccc2cccc(Oc3ncnc4scc(-c5ccccc5)c34)c2n1 | -17.1% (inactive)
CN1c2ccccc2C(=O)NC1c1ccc([N+](=O)[O-])s1 (centres undefined) | -3.11% (inactive)
NC(CSC12CC3CC(CC(C3)C1)C2)C(=O)O (centres undefined) | -19.5% (inactive)
Cc1cc(-c2nnc(-c3ccccc3)c(-c3ccccc3)n2)c(C)o1 | -11.2% (inactive)
CCn1c2ccccc2c2cc(/C=N/NC(=O)c3ccccc3)ccc21 | 6.74% (inactive)
O=C(N/N=C/c1ccco1)c1cccc(S(=O)(=O)Nc2ccccc2Cl)c1 | -10.1% (inactive)
Cc1ccc(-n2c(C)cc(/C=N/NC(N)=S)c2C)cc1 | 29.6% (inactive)
CCN(CC)S(=O)(=O)c1cccc(C(=O)NC(Cc2c[nH]c3ccccc23)c2nnc3n2CCC3)c1 (centres undefined) | -14.8% (inactive)
O=C1c2ccccc2C2=Nc3ccccc3SC(c3cccc(F)c3)C12 (centres undefined) | 18% (inactive)
CC1C(C#N)=C(N)OC2=C1C(=O)CCC2 (centres undefined) | -0.77% (inactive)
Cc1cccc(NC(=O)CCC(=O)OCc2ccc(Br)cc2)c1 | -16% (inactive)
Cc1ccnc2nc(C(=O)Nc3ccc4c(c3)OCO4)nn12 | -5.04% (inactive)
CN(C)c1ccc([C@@H]2[C@@H]([N+](=O)[O-])[C@H]3C=Cc4ccccc4N3[C@H]2C(=O)c2ccc(Cl)cc2)cc1 | 33.2% (inactive)
COc1ccc(OC)c(/C=N/NC(=O)c2cc3c(OC)c(OC)ccc3[nH]2)c1 | -7.95% (inactive)
O=C(Cc1cccs1)Nc1cccc(-c2nc3cc4ccccc4cc3[nH]2)c1 | -6.72% (inactive)
Cc1cc(/C=N/n2cnnc2)c(C)n1-c1ccc(OCc2ccc(F)cc2)cc1 | -15.3% (inactive)
O=C(O)CC(NC(=S)NCc1ccccc1)C(=O)O (centres undefined) | -29.4% (inactive)
COC(=O)c1ccc(Nc2cc(C)nc3ccccc23)cc1 | -28.9% (inactive)
COc1ccc(/C=N/Nc2cc(C)nc3c(C)cccc23)cc1 | 2.4% (inactive)
O=c1c2oc3ccccc3c2ncn1Cc1ccc(Cl)cc1 | -19.4% (inactive)
Cc1[nH]n(-c2ccccc2)c(=O)c1-c1ccc(Cl)cc1 | -3.67% (inactive)
Cc1c(C(c2cccc([N+](=O)[O-])c2O)c2c(C)n(C)n(-c3ccccc3)c2=O)c(=O)n(-c2ccccc2)n1C | 5.18% (inactive)
